TGFb inhibitor: qHTS for Inhibitors of TGF-b. HepG2 CAGA-GFP TGF-b/SMAD3 reporter, GFP fluorescence, 18 h; TGF-beta stimulated, 500 pg/mL final. AID 588855, 2011. 1.2% of 410,000 active. Potency, µM (titrated, usually from 46.1 µM), for inactives: at the highest dose activity, negative = inhibition, usual class: inhibitors; note: % is set by controls: 0 for no effect and ±100 for the full control effect; nearly all actives have a fitted effect of over 65% in size
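First, reporter cells (HEPG2 CAGA-GFP) rested 2 h at 37 degrees C. Next, compounds were pinned in and TGF-beta added to 500 pg/mL final. After 18 h, GFP was imaged per cell and summed per well.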
ATXN viability: Viability Counterscreen for Primary qHTS for Inhibitors of ATXN expression | S2 cells (HEK-293 line with an ATXN2-luciferase reporter) viability, CellTiter-Fluor protease fluorescence, 24 h | Potency, µM (highest dose often 56.7 µM), actives largely listed as cytotoxic | 0.49% of 400,000 active | AID 651635, 2014; note: nearly all actives have a fitted effect of over 40% in size
ATXN2 expr inh: Primary qHTS for Inhibitors of ATXN expression | HEK-293 ATXN2-luciferase reporter, luminescence, 24 h | Potency, µM (titrated, usually from 57 µM), without a hit: at the highest dose activity change, negative = inhibition, actives largely listed as inhibitors | 0.72% of 360,000 active | AID 1745845, 2022; note: % is set by controls: 0 for no effect and ±100 for the full control effect; nearly all actives have a fitted effect of over 55% in size
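qHTS (up to 57 uM final) was run with 24 h compound exposure of reporter cells at 37 °C. Each well was multiplexed: SteadyGlo luminescence measured ATXN2-luciferase expression after a fluorogenic Gly-Phe-AFC viability readout (25 uM final).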
HepG2 viability: qHTS for Inhibitors of TGF-b: Cytotox Counterscreen. 0.76% of 410,000 active. Potency, µM (highest dose often 46.1 µM), for inactives: at the highest dose activity change, negative = cytotoxicity, actives largely listed as cytotoxic. HepG2 CAGA-GFP viability, ATP luminescence, 18 h
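HepG2 CAGA-GFP cells (1000/well, DMEM with 1% FBS) received compound, then TGF-beta at 500 pg/mL final, and were incubated 18 hours at 37 degrees C. Viability was read by CellTiter-Glo luminescence. Media-only wells were set as complete cell-killing and DMSO as no toxicity.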
The depositor's hits bear a star; [ ] = remark or other dose. An excerpt weighted towards active compounds, which were near 2.3% of everything screened. Calls come from the whole dose curve; as a rule, active = well fitted curve in the direction sought with a large enough effect; inconclusive = small, poorly fitted or top-dose-only effect, or another doubt; inactive = no such curve, though single readings can be large; an effect the other way counts as inactive or inconclusive. Potency is the fitted concentration of half-maximal effect.

What do the screens show for `CN(c1ccccc1)S(=O)(=O)c1cccc(NC(=O)c2cc(=O)c3ccccc3o2)c1`?
TGFb inhibitor: 7%; ATXN viability: inconclusive; ATXN2 expr inh: 13µM*; HepG2 viability: -7%

Results for Cc1ccc2nc(N/N=C/c3ccco3)cc(C)c2c1 ?
TGFb inhibitor: inconclusive; ATXN viability: inactive; ATXN2 expr inh: -29%; HepG2 viability: 11µM*

How did COc1cccc(C(=O)Oc2c(CN3CCOCC3)cc(Cl)c3cccnc23)c1 do in these assays?
TGFb inhibitor: inconclusive; ATXN viability: inconclusive; ATXN2 expr inh: 10µM*; HepG2 viability: -55%

Results for O=C1C=CC(O)(c2cc(=O)c3c(O)cc(O)cc3o2)C=C1 ?
TGFb inhibitor: 4µM*; ATXN viability: 13µM*; ATXN2 expr inh: 7.9µM*; HepG2 viability: 16µM*

How did Cc1cc(C)c2c(c1)OC(=O)CC2c1ccc2c(c1)OCO2 (centres undefined) do in these assays?
TGFb inhibitor: -14%; ATXN viability: inactive; ATXN2 expr inh: 10%; HepG2 viability: 11%

What do the screens show for `COc1ccc(C2Nc3ccccc3C(=O)N2c2ccccc2F)cc1COc1ccc(NC(C)=O)cc1` (centres undefined)?
TGFb inhibitor: 0%; HepG2 viability: -4%

How did Cc1ccc(C(=O)N(Cc2cc3cc4c(cc3nc2N2CCOCC2)CCC4)CC2CCCO2)s1 (centres undefined) do in these assays?
ATXN viability: inactive

How did CCCCn1c(=N)n(CCCOc2ccc(F)cc2)c2ccccc21 do in these assays?
TGFb inhibitor: 16µM*; HepG2 viability: 13µM*

How did Cc1[nH]c2ccccc2c1/C=N/NC(=O)c1cccc(S(=O)(=O)Nc2cccc(C(F)(F)F)c2)c1 do in these assays?
TGFb inhibitor: 10µM*; ATXN viability: inactive; HepG2 viability: -12%

How did CC(C)c1ccc(NC(=O)Nc2nc(C(C)N)cs2)cc1 (centres undefined) do in these assays?
TGFb inhibitor: 18µM*; ATXN2 expr inh: inconclusive; HepG2 viability: -85%

What do the screens show for `Cc1c(NS(=O)(=O)c2cccs2)cccc1-c1nc2cccnc2s1`?
TGFb inhibitor: inconclusive; ATXN viability: inactive; HepG2 viability: -11%

Results for O=C(CCc1cccnc1)NCC1Cc2cccc(-c3ncccn3)c2O1 (centres undefined) ?
ATXN viability: inactive

What do the screens show for `CCN(CC)CCNC(=O)c1ccc(NC(=O)c2cn(-c3ccc(F)cc3)nc2-c2cccc(OC)c2)cc1`?
TGFb inhibitor: inconclusive; ATXN viability: 28µM*; ATXN2 expr inh: inconclusive; HepG2 viability: inactive

What do the screens show for `CS(=O)(=O)c1ccc(C(=O)OCC(=O)NCC2CCCO2)cc1[N+](=O)[O-]` (centres undefined)?
TGFb inhibitor: inconclusive; HepG2 viability: -52%

Results for COc1cc(N=C2C(=O)N3c4c(cccc42)C(C)=CC3(C)C)cc(OC)c1 ?
TGFb inhibitor: inconclusive; ATXN viability: inactive; ATXN2 expr inh: 1%; HepG2 viability: -6%

How did COc1ccc(/C=C/C(=O)N2CCc3c(cnc(C)c3CNC(=O)c3ccsc3)C2)cc1OC do in these assays?
ATXN viability: inactive

What do the screens show for `c1ccc2c(c1)nc(N1CCOCC1)c1ccccc12`?
TGFb inhibitor: 0%; ATXN viability: inactive; ATXN2 expr inh: 4%[11.3 µM]; HepG2 viability: 1%

How did COc1cccc(CNC(=O)c2c(OC)cc(=O)n3c2CCN(C(=O)C2CC24CCCCC4)CC3)c1 (centres undefined) do in these assays?
ATXN viability: inactive

Results for COc1ccc(C2c3c(-c4ccccc4O)n[nH]c3C(=O)N2Cc2ccco2)cc1 (centres undefined) ?
TGFb inhibitor: inconclusive; ATXN viability: inconclusive; ATXN2 expr inh: -1%; HepG2 viability: -21%

How did C=C1C=CS(=O)(=O)N(C(C)C(=O)OC)C1 (centres undefined) do in these assays?
TGFb inhibitor: 4%; HepG2 viability: 4%

What do the screens show for `CCN1CCc2c(sc(NC(=O)c3ccc(S(=O)(=O)N(C)C4CCCCC4)cc3)c2C(N)=O)C1`?
TGFb inhibitor: inconclusive; ATXN viability: inactive; ATXN2 expr inh: inconclusive; HepG2 viability: 11µM*

Screening results: PubChem, National Center for Advancing Translational Sciences (NCATS)
